Experiments:
[1] = biological target: Rho-associated protein kinase 1 (Homo sapiens) (UniProt Q13464); conditions: at 1 µM;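 also: reported values are mean percent inhibition of ROCK1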
[2] = biological target: Rho-associated protein kinase 2 (Homo sapiens) (UniProt O75116); conditions: at 0.1 µM
[3] = biological target: Rho-associated protein kinase 2 (Homo sapiens) (UniProt O75116); conditions: at 1 µM
[4] = biological target: Ribosomal protein S6 kinase alpha-1 (Homo sapiens) (UniProt Q15418); conditions: at 0.1 µM
Sequence of Ribosomal protein S6 kinase alpha-1 (Homo sapiens) (Q15418 whole entry): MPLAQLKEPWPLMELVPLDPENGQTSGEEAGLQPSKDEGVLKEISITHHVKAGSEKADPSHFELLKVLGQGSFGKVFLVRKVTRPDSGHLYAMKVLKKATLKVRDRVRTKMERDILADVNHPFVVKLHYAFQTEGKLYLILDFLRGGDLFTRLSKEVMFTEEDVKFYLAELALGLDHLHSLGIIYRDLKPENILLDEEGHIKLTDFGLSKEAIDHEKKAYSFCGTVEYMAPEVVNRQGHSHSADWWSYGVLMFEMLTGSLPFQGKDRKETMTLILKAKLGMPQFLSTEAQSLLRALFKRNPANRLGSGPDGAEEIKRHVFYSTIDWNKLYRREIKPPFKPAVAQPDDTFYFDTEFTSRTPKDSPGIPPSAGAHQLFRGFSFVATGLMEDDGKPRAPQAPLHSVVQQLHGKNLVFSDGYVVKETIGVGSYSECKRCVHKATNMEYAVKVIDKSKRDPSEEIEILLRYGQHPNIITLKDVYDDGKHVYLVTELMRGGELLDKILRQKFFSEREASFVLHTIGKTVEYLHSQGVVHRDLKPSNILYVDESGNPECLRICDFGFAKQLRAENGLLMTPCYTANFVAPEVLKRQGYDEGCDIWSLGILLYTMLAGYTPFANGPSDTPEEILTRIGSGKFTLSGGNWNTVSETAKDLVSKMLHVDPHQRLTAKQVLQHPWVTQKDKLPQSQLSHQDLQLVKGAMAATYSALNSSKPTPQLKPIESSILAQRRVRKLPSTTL

[5] = biological target: Ribosomal protein S6 kinase alpha-1 (Homo sapiens) (UniProt Q15418); conditions: at 1 µM
[6] = biological target: Ribosomal protein S6 kinase alpha-3 (Homo sapiens) (UniProt P51812); conditions: at 0.1 µM
Sequence of Ribosomal protein S6 kinase alpha-3 (Homo sapiens) (P51812 whole entry): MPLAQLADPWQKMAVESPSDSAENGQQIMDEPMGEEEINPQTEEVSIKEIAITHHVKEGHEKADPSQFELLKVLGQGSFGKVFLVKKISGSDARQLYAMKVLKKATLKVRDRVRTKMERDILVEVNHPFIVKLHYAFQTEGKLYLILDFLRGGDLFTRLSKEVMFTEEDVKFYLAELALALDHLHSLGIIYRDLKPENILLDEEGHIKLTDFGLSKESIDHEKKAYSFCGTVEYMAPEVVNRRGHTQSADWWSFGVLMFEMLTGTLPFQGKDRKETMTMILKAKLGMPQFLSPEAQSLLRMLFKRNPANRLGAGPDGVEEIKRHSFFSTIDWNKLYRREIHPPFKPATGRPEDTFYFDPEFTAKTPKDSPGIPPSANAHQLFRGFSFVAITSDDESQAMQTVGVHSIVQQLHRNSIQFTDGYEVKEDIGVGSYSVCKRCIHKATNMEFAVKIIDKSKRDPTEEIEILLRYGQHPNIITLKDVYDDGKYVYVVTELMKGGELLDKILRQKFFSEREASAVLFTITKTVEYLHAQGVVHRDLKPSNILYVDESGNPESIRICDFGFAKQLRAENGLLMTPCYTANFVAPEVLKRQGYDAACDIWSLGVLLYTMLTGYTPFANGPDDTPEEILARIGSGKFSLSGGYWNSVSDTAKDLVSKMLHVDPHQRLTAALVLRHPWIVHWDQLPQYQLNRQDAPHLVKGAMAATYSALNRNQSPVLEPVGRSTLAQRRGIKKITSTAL

[7] = biological target: Ribosomal protein S6 kinase alpha-3 (Homo sapiens) (UniProt P51812); conditions: at 1 µM
[8] = biological target: Ribosomal protein S6 kinase alpha-2 (Homo sapiens) (UniProt Q15349); conditions: at 0.1 µM
Sequence of Ribosomal protein S6 kinase alpha-2 (Homo sapiens) (Q15349 whole entry): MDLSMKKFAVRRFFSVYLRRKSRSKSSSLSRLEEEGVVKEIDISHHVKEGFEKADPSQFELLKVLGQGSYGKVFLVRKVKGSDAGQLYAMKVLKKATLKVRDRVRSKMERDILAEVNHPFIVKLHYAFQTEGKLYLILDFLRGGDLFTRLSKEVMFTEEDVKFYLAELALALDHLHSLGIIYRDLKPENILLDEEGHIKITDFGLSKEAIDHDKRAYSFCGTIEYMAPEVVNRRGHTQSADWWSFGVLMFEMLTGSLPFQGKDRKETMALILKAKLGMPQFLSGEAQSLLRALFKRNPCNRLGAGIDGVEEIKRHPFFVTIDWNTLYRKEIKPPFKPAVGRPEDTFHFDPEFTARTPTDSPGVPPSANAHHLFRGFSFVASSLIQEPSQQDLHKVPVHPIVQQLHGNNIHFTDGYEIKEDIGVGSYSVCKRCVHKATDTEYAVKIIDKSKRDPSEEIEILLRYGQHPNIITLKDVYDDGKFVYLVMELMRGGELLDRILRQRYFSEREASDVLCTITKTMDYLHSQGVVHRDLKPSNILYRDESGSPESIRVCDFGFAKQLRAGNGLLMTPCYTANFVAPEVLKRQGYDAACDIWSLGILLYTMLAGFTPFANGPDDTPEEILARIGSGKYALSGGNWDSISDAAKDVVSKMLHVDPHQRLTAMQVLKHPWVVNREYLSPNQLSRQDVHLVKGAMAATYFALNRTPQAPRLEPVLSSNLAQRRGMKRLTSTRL

[9] = biological target: Ribosomal protein S6 kinase alpha-2 (Homo sapiens) (UniProt Q15349); conditions: at 1 µM
[10] = biological target: Ribosomal protein S6 kinase alpha-6 (Homo sapiens) (UniProt Q9UK32); conditions: at 0.1 µM
Sequence of Ribosomal protein S6 kinase alpha-6 (Homo sapiens) (Q9UK32 whole entry): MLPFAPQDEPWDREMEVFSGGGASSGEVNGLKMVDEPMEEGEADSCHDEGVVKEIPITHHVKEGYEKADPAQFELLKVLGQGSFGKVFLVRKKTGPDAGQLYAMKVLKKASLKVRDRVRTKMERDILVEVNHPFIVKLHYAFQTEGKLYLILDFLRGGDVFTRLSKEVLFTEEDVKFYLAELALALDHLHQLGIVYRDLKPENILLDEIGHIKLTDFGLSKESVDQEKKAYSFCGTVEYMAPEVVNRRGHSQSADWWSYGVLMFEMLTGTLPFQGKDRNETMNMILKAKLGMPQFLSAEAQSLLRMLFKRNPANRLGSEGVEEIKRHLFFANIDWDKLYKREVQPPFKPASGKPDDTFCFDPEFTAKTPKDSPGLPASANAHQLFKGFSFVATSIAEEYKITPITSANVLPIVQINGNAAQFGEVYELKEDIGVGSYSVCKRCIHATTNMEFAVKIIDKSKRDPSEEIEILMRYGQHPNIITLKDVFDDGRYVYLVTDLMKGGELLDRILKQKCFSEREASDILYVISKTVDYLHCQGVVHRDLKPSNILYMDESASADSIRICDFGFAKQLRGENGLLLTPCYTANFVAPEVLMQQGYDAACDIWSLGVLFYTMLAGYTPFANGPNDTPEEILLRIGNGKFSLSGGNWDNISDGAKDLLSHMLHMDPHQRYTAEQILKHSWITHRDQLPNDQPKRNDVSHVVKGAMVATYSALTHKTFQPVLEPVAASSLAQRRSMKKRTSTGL

[11] = biological target: Ribosomal protein S6 kinase alpha-6 (Homo sapiens) (UniProt Q9UK32); conditions: at 1 µM
[12] = biological target: T1, Serine/threonine-protein kinase Sgk1 (Homo sapiens) (UniProt O00141); conditions: at 0.1 µM
T1 sequence (whole entry): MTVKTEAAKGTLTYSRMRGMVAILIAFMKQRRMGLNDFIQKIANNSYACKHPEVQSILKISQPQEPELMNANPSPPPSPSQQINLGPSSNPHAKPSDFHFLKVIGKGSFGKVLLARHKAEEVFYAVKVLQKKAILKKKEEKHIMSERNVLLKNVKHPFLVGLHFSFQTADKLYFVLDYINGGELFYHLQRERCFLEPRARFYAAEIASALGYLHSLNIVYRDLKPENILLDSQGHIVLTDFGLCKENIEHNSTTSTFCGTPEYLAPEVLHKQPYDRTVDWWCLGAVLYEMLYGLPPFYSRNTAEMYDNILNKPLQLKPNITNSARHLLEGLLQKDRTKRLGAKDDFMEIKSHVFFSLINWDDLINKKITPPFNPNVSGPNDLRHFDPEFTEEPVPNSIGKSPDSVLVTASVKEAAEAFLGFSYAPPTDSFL

[13] = biological target: T1, Serine/threonine-protein kinase Sgk1 (Homo sapiens); conditions: at 1 µM
[14] = biological target: T2, Serine/threonine-protein kinase Sgk2 (Homo sapiens) (UniProt Q9HBY8); conditions: at 0.1 µM
T2 sequence (whole entry): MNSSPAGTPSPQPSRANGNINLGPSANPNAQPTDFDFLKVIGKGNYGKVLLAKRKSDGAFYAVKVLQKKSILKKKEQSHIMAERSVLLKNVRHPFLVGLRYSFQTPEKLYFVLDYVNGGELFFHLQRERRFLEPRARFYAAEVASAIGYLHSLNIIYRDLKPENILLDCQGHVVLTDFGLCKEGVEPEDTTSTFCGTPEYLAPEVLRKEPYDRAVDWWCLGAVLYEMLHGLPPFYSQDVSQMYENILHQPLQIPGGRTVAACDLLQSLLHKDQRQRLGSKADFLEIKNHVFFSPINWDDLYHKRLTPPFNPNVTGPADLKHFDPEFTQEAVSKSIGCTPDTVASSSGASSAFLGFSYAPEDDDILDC

[15] = biological target: T2, Serine/threonine-protein kinase Sgk2 (Homo sapiens); conditions: at 1 µM
[16] = biological target: T3, Serine/threonine-protein kinase Sgk3 (Homo sapiens) (UniProt Q96BR1); conditions: at 0.1 µM
T3 sequence (whole entry): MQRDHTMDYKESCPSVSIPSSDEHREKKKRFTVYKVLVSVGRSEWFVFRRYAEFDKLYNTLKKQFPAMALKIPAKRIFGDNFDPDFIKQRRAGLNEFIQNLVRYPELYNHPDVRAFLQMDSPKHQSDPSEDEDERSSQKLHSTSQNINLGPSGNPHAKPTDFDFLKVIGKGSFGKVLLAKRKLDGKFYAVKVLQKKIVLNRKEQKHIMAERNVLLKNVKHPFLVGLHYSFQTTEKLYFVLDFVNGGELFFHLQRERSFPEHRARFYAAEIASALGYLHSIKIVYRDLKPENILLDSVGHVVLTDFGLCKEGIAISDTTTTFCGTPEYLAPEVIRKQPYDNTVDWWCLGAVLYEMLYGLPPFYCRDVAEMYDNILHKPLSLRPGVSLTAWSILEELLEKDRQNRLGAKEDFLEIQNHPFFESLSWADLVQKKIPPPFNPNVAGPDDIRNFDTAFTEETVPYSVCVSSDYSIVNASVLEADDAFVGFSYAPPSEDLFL

[17] = biological target: T3, Serine/threonine-protein kinase Sgk3 (Homo sapiens); conditions: at 1 µM
[18] = biological target: 5'-AMP-activated protein kinase catalytic subunit alpha-1 (Homo sapiens) (UniProt Q13131); conditions: at 0.1 µM
Sequence of 5'-AMP-activated protein kinase catalytic subunit alpha-1 (Homo sapiens) (Q13131 whole entry, looked up): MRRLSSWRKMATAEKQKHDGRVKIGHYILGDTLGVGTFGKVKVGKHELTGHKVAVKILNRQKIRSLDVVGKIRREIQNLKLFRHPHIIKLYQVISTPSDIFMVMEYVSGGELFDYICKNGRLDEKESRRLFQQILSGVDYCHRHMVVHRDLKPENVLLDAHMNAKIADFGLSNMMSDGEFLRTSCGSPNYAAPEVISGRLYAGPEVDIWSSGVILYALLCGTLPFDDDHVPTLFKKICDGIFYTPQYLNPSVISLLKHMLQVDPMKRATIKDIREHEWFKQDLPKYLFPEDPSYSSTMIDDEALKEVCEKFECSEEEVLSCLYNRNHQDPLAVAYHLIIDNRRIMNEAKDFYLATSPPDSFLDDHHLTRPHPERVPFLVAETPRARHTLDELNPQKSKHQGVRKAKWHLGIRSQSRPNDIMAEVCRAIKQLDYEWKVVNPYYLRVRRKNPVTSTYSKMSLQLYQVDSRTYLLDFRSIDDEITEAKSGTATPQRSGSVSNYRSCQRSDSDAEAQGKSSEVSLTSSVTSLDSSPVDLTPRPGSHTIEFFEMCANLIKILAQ

[19] = biological target: 5'-AMP-activated protein kinase catalytic subunit alpha-1 (Homo sapiens) (UniProt Q13131); conditions: at 1 µM
[20] = biological target: 5'-AMP-activated protein kinase catalytic subunit alpha-2 (Homo sapiens) (UniProt P54646); conditions: at 0.1 µM;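 also: mean inhibition measured on the AMPK complex of alpha2, beta1 and gamma1 subunits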

Sequence of Rho-associated protein kinase 2 (Homo sapiens) (O75116 whole entry, looked up): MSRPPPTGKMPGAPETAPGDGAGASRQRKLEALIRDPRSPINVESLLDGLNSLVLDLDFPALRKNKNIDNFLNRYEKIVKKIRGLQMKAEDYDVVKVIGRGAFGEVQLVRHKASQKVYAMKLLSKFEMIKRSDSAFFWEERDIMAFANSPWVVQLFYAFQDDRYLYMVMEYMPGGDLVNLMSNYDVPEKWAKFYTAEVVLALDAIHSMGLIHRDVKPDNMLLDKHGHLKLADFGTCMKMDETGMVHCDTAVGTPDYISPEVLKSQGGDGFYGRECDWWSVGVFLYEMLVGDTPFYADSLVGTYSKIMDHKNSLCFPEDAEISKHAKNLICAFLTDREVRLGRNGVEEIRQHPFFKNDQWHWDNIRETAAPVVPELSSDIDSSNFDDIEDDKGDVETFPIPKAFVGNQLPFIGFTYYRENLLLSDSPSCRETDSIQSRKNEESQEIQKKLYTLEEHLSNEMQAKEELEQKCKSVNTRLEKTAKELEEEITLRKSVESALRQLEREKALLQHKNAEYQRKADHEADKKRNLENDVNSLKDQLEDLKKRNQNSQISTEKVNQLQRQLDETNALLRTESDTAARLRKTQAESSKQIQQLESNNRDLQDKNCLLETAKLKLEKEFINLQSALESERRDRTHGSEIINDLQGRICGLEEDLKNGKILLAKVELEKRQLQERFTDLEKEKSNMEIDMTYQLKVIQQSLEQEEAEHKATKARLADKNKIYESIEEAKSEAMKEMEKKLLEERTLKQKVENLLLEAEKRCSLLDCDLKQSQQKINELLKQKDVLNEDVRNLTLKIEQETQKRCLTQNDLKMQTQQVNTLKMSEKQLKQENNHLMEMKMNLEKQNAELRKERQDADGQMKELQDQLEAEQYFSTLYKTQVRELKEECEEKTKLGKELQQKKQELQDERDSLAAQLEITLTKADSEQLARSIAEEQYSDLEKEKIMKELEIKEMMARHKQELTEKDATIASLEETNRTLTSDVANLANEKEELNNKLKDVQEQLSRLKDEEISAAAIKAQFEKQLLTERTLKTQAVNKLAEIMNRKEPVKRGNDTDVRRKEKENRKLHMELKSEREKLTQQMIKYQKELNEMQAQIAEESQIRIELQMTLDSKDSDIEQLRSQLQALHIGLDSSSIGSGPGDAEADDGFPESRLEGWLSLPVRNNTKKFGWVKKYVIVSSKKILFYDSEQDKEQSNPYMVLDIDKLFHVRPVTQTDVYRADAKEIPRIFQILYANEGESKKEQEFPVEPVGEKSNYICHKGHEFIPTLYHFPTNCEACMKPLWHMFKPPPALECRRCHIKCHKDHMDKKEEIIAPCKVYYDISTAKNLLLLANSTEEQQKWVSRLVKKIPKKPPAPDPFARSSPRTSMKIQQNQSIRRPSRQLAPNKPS

SMILES | inhibition [1] | inhibition [2] | inhibition [3] | inhibition [4] | inhibition [5] | inhibition [6] | inhibition [7] | inhibition [8] | inhibition [9] | inhibition [10] | inhibition [11] | inhibition [12] | inhibition [13] | inhibition [14] | inhibition [15] | inhibition [16] | inhibition [17] | inhibition [18] | inhibition [19] | inhibition [20]
CCn1c(-c2nonc2N)nc2ccccc21 | 36.6% | 9.34% | 42.6% | 18% | 58.3% | 7.22% | 36.2% | 19.1% | 68.5% | 1.71% | 10.4% | 4.57% | 5.48% | -0.51% | 9.28% | 2.3% | 23.6% | 3.06% | 1.63% | 0.31%
CC(C)COC(=O)c1ccc2c(c1)/C(=C/Nc1ccc(S(N)(=O)=O)cc1)C(=O)N2 | 30.2% | 6.15% | 43.9% | 6.23% | 32.4% | 7.27% | 36% | 5.76% | 35.5% | 4.96% | 39.3% | 1.25% | 19% | 1.33% | 1.89% | 1.37% | 3.19% | 23.4% | 72.3% | 5.83%
CC(=O)NCc1cccc(C#Cc2cncnc2Nc2ccc(OCc3cccc(F)c3)c(Cl)c2)c1 | 2.63% | 3.83% | 3.71% | 0.02% | 0.7% | 0.76% | 1.97% | 1.51% | 1.36% | 0.19% | 1.01% | 0.94% | 0.99% | 4.36% | -2.04% | -1.07% | 1.92% | 1.28% | 3.03% | 2.22%
CCc1nn2ncccc2c1-c1ccnc(NC2CC2)n1 | 1.83% | 1.74% | 2.93% | 1.29% | 2.08% | 1.54% | 0.91% | 3.18% | 2.75% | 1.44% | 1.93% | 2.68% | 3.56% | 0.28% | -2.61% | 2.22% | 3.01% | 1.09% | 4.1% | 2.14%
COC(=O)Nc1nc2ccc(Oc3ccc(NC(=O)Nc4cccc(Cl)c4)cc3)cc2[nH]1 | 6.4% | 2.53% | 5.68% | -0.78% | 0.39% | 0.65% | 1.37% | 0.54% | 0.67% | -0.53% | -1.02% | 0.53% | 0.15% | 1.28% | -2.41% | 0.38% | 0.61% | 0.94% | 0.58% | 1.29%
c1cc(-c2cnn3nc(N4CCOCC4)ccc23)nc(NC2CC2)n1 | 5.25% | 2.62% | 10.7% | 2.23% | 8.38% | 0.87% | 6.33% | 1.86% | 5.06% | 0.29% | 10.5% | 2.27% | 3.4% | 9.24% | 9.02% | 4.38% | 2.23% | 4.11% | 6.88% | -0.07%
Fc1cccc(COc2ccc(Nc3ncnc4sc(-c5ccco5)cc34)cc2Cl)c1 | 2.72% | 3.35% | 4.12% | 2.09% | 2.91% | 1.55% | 3.12% | 2.51% | 2.48% | 1.33% | 1.67% | 2.84% | 3.04% | 1.55% | 0.68% | 4.19% | 4.61% | 2.46% | 4.38% | 4.1%
O=C(O[C@H]1CN[C@H](C#Cc2cc3ncnc(Nc4ccc(Cc5ccccc5)cc4)c3s2)C1)N1CCOCC1 | 1.88% | 1.88% | 2.51% | 1.51% | 1.3% | 1.48% | 1.79% | 2.02% | 3% | 1.78% | 1.25% | 1.05% | 1.98% | 0.65% | 7.04% | 2.7% | 5.58% | 2.64% | 1.94% | -0.29%
COc1ccc(CNC(=O)c2ccc(-c3cc(-c4nnc(C)o4)ccc3C)cc2)cc1 | 2.35% | 4.11% | 9.48% | 3.72% | 8.08% | 2.12% | 5.75% | 0.39% | 0.4% | 0.98% | 0.1% | 5.7% | 6.79% | 4.8% | 8.78% | 7.73% | 8.7% | 0.41% | 5.85% | 2.84%
CN1CCC(n2cnc(-c3ccc(F)cc3)c2-c2ccnc(N)n2)CC1 | 1.34% | 0.69% | 5.69% | 1.08% | 4.9% | -0.12% | 2.82% | 1.52% | 4.57% | 1.08% | 3.17% | 2.03% | 5.81% | 0.15% | 7.47% | 2.25% | 2.99% | 2.2% | 7.91% | -1.23%
CCOc1ccc2c(-c3ccnc(Nc4cccc(C(F)(F)F)c4)n3)cnn2n1 | -1% | 1.46% | -0.05% | -0.89% | 0.51% | 1.29% | 1.88% | 1.09% | 0.76% | -0.47% | -0.99% | 1.25% | 0.13% | 2.25% | 0.87% | 0.95% | 2.4% | 2.48% | 2.09% | 0.22%

Reference: ChEMBL document CHEMBL1961873, “Compounds: GSK PKIS; Assays: Nanosyn kinase panel” (2012)
